# Bioassay records as filed in PubChem BioAssay.
# JMJD2A Tudor = JMJD2A Tudor domain (human) inhibition; Potency, µM (series often up to 114 µM), actives largely listed as inhibitors; AlphaScreen JMJD2A-Tudor / H3K4me3 peptide binding; 390,000 tested, 4.4% active; O75164; also: nearly all actives have a fitted effect of over 50% in size
# L3MBTL1 inh = blocks human L3MBTL1; AlphaScreen L3MBTL1–H3K9me1 peptide binding; Potency, µM (series often up to 57.1 µM), actives largely listed as inhibitors; 230,000 tested, 0.66% active; AID 485360; also: nearly all actives have a fitted effect of over 60% in size
#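 L3MBTL1 50 nM + b-AHA-H3(1-15)K9me1 75 nM, 30 min RT; compound added, 30 min RT; streptavidin donor/Ni-chelate acceptor beads 10 ug/mL each final, 30 min RT dark; AlphaScreen read.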
# HP1b binding inh = inhibitors of HP1-beta chromodomain binding to methylated histone tails; P83916; AlphaScreen HP1-beta / biotin-H3K9me3 peptide binding; Potency, µM (top dose mostly 114 µM), usual class: inhibitors; 390,000 tested, 0.56% active; also: nearly all actives have a fitted effect of over 70% in size
#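 Compound inhibition of the preformed complex between 50 nM HP1-beta and 50 nM biotinylated H3K9me3 peptide was read by AlphaScreen. Buffer was PBS pH 7.4 with 0.01% Tween-20. Incubations ran 30 min at room temperature, with 10 ug/mL donor/acceptor beads.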
# GLS inhibitor = glutaminase GLS (human) inhibition; O94925; GLS enzymatic activity, qHTS titration; Potency, µM (doses to about 45.5 µM), usual class: inhibitors; 410,000 tested, 0.21% active; AID 624170
# Target sequence (O94925 whole entry, looked up): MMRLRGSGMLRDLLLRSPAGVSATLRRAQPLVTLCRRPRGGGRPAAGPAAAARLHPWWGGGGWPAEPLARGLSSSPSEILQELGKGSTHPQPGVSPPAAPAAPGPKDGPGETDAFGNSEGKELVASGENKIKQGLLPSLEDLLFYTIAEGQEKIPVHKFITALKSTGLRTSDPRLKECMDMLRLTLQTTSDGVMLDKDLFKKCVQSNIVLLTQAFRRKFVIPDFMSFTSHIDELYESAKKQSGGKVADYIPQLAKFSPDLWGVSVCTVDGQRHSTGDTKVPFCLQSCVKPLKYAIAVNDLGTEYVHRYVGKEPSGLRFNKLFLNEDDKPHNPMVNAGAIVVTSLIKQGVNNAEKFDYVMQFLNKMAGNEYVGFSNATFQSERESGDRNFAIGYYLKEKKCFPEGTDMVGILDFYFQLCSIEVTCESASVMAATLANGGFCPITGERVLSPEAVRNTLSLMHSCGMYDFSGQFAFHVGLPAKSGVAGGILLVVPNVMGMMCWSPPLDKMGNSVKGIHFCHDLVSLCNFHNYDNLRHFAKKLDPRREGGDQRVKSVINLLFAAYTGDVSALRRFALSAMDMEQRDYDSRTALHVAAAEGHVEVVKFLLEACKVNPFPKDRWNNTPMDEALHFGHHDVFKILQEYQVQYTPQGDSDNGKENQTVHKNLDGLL
#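 Human kidney-isoform GLS in 45 mM KH2PO4 pH 8.2, 0.02% Tween-20, with compound, started with 1mM L-Glutamine (added stock). Glutamate oxidase/HRP/Amplex red coupled fluorescence read at start and after 30 min at RT.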
# BAZ2B inh = inhibitors of human BAZ2B bromodomain | Potency, µM (highest dose often 114 µM), actives largely listed as inhibitors | AlphaScreen BAZ2B-H3K14Ac peptide displacement | Q9UIF8 | 360,000 tested, 4.4% active; also: nearly all actives have a fitted effect of over 60% in size
#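 AlphaScreen displacement: compounds (up to 110uM) incubated 30 min at room temperature with a preformed 50 nM BAZ2B/50 nM biotinylated H3K14Ac peptide complex in PBS pH 7.4 with Tween-20. Donor and acceptor beads at 10 ug/mL final added, 20 min light-protected before reading.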
# G9a inh = G9a (human) methyltransferase inhibition. G9a H3K9 monomethylation, AlphaScreen, 2 h. 350,000 tested, 8.8% active. Q96KQ7. Potency, µM (doses to about 102 µM), hits mostly inhibitors; also: nearly all actives have a fitted effect of over 75% in size
#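 Readings reflect AlphaScreen signal from monomethyl-H3K9 antibody detection. HMT at 20 nM; substrate b-H3K9 500 nM; cofactor SAM 20 uM; 2 h RT reaction; compounds tested as titrations in qHTS with 15 min preincubation.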
# Numbers stand for hits; - = inactive; ? = inconclusive; . = no result shown; [ ] = dose if it differs, or a comment. This is a sample that favours compounds with a hit; in the whole collection about 10% have one here. Calls follow the shape of the dose curve; as a rule, active = well fitted curve in the direction sought with a large enough effect; inconclusive = small, poorly fitted or top-dose-only effect, or another doubt; inactive = no such curve, though single readings can be large; an effect the other way counts as inactive or inconclusive.
SMILES,JMJD2A Tudor,L3MBTL1 inh,HP1b binding inh,GLS inhibitor,BAZ2B inh,G9a inh
Cc1cccc2cc(CN(Cc3ccccc3)Cc3nnnn3Cc3ccccc3)c(=O)[nH]c12,-,.,-,.,.,.
FC(F)(F)c1ccccc1NC(=S)N/N=C1\CC2CC=CC12 (stereo unspecified),-,-,?,-,70.8µM,17.8µM
O=C(O)c1ccccc1Nc1cccc(OCc2ccc3ccccc3n2)c1,?,?,-,-,44.7µM,11.2µM
O=C(CCCCn1c(=S)[nH]c2ccsc2c1=O)NCc1ccco1,25µM,-,-,-,-,22µM
CCCN1C[C@H](CSC)C[C@H]2c3cccc4[nH]cc(c34)C[C@@H]21,.,.,.,.,.,-[21.5 µM]
CCOC(=O)CC1C(=O)NCCN1C(=S)NC(=O)c1ccccc1OC (stereo unspecified),28µM,.,-,-,-,.
COc1ccc(-c2nc3sc(CCNC(=O)c4cc(Cl)ccc4OC)c(C)n3n2)cc1,-,.,-,-,-,-
Cc1ccc(C)c(NC(=O)CSc2c3c(nc4ccc(Cl)cc24)CCCC3)c1,-,.,-,-,.,-
CCc1cccc(NC(=O)C(CC)n2nc(C)c3sc4ccccc4c3c2=O)c1 (stereo unspecified),-,.,-,-,-,-
Cc1ccnc(SCC(=O)N2CCc3ccccc3C2)n1,-,-,-,-,-,40µM
Nc1ccc(C2=Nc3cccc4cccc(c34)N2)cc1,-,-,-,-,50µM,?
Cc1ccc(-c2cc(C3C4C=CCC(C)C4C(=O)N3Cc3ccccc3)ccc2F)cc1 (stereo unspecified),-,.,-,.,.,.
COC(=O)COc1cc(OCC(=O)OC)c2c(C)c(Cl)c(=O)oc2c1,-,-,-,-,-,10µM
O=C(COC(=O)c1ccc(F)cc1Cl)NCc1ccco1,50µM,?,?,-,50µM,?
O=C(c1ccco1)N1CCN(CC2CC3C=CC2C3)CC1 (stereo unspecified),1.4µM,-,-,-,50µM,?
CCCn1c(N)c(N(CCOC)C(=O)c2cc3c(s2)CCC(CC)C3)c(=O)[nH]c1=O (stereo unspecified),-,-,-,-,-,-[2.33 µM]
N/C(=N\OC(=O)/C=C/c1ccccc1Cl)c1ccccn1,-,.,-,-,79.4µM,-
ON1C(c2ccc(Cl)cc2Cl)N(O)[C@H]2CCCC[C@H]21 (stereo partly specified),-,-,-,-,-,50µM
CCC(CO)Oc1cc(NCc2ccc(Cl)cc2Cl)c2ncn(C(C)C)c2c1 (stereo unspecified),40µM,-,-,-,.,.
CCOC(=O)CNC1CC(=O)N(c2ccc(Br)cc2)C1=O (stereo unspecified),-,.,-,-,-,10µM
O=C(O)c1ccc(Nc2nc(-c3cc4ccccc4oc3=O)cs2)cc1O,32µM,?,32µM,-,28µM,40µM
COc1ccc(CCNC(=O)c2ccc(Cn3c(=O)c4ccccc4n(Cc4cccc(Cl)c4)c3=O)cc2)cc1OC,-,.,-,-,-,-
CCCCC(c1nnnn1C1CCCC1)N1CCN(C(=O)c2ccco2)CC1 (stereo unspecified),-,.,-,-,79.4µM,-[12.7 µM]
CCN1CCc2nc(NC(=O)c3ccccc3)sc2C1,-,.,-,-,-,?
O=C(COc1ccccc1Cl)NC(=S)N1CCc2ccccc21,-,-,-,-,-,-
SMILES,JMJD2A Tudor,L3MBTL1 inh,HP1b binding inh,GLS inhibitor,BAZ2B inh,G9a inh
O=C(NCC(c1cccs1)S(=O)(=O)c1cccs1)c1c(F)cccc1F (stereo unspecified),-,.,-,-,-,-
C/C=C/c1ccc(OCC(=O)Nc2ccc(C(N)=O)cc2)c(OC)c1,-,-,-,-,-,-
Cc1ccc(NC(=O)NCCOCCn2c(=O)oc3ccccc32)cc1C,-,.,-,-,-,-
COc1ccc(C2/C=C\CN(C(=O)c3ccc(C)cc3)C(C)C(=O)N2Cc2ccc(F)cc2)cc1 (stereo unspecified),-,.,-,.,.,.
O=C(CCc1ccccc1)NNC(=S)NC(=O)c1ccc(Cl)cc1,-,.,-,-,-,1.6µM
CN1CCN(S(=O)(=O)c2ccc(NC(=S)NC(=O)C(C)(C)C)cc2)CC1,-[11.4 µM],-,-,-,-,56µM
COc1cccc(N2CCN(C(=O)c3cnn(-c4ccccc4Cl)c3C3CCN(C(=O)OC(C)(C)C)CC3)CC2)c1,?,.,-,-,-,?
Cc1ccc(Cl)cc1N(C)C(=O)c1sc2nc3n(c(=O)c2c1C)CCCC3,-,.,-,-,?,12.6µM
Cc1cc(Sc2ncnc(N)c2[N+](=O)[O-])ncn1,-,-,-,-,-,-[12.7 µM]
COc1cccc(OC)c1C(=O)Nc1ccc(S(=O)(=O)Nc2nccc(C)n2)cc1,-,.,-,-,-,-
Cc1ccc(OCC(=O)N2N=C(c3ccncc3)CC2(O)C(F)(F)F)cc1C (stereo unspecified),-,-,-,-,-,-
